Measured values reported in article PMC7862700, “An all-to-all approach to the identification of sequence-specific readers for epigenetic DNA modifications on cytosine”.

Assays:
Experiment in all cases: DAPPL (digital affinity profiling via proximity ligation, sequencing); 10 mM Tris-HCl pH 7.5, 50 mM NaCl, 1 mM DTT, 4% glycerol, room temperature, 30 min; GST-TFs on glutathione beads, 16-mer random dsDNA library, 0.1% formaldehyde crosslink after washing; high values mean tight binding
[1] = target: T1, FLI1 (Homo sapiens, UniProt Q01543 1-452); conditions: protein: recombinant; tags: N-terminal GST; dsDNA, one strand shown
T1 sequence: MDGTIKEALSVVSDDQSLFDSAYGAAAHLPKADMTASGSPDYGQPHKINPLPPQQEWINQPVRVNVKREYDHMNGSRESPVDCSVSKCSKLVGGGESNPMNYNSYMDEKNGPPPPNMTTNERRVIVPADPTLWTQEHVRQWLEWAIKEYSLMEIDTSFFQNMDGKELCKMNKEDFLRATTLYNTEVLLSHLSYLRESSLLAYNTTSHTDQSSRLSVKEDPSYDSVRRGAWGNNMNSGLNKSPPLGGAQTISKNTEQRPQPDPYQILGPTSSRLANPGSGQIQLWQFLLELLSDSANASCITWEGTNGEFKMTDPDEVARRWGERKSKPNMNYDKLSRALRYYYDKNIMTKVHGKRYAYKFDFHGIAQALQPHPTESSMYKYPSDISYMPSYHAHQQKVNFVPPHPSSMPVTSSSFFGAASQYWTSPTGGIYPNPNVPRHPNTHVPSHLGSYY
How it was run: (§1)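 Human transcription factors were made in yeast as GST fusions, captured on glutathione beads and barcoded with DNA. With a tag-only sample included, the pool was incubated with 200 nmole of a random double-stranded 16-mer DNA library in Tris/NaCl/DTT/glycerol buffer at room temperature for 30 min, then crosslinked with 0.1% formaldehyde after washing, ligated by proximity, amplified and sequenced. For binding signal, each hexamer's read frequency for a factor is divided by its frequency for the tag-only sample.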

[2] = target: T2, ELK1 (Homo sapiens, UniProt P19419 1-428); conditions: protein: recombinant; tags: N-terminal GST; dsDNA, one strand shown
T2 sequence: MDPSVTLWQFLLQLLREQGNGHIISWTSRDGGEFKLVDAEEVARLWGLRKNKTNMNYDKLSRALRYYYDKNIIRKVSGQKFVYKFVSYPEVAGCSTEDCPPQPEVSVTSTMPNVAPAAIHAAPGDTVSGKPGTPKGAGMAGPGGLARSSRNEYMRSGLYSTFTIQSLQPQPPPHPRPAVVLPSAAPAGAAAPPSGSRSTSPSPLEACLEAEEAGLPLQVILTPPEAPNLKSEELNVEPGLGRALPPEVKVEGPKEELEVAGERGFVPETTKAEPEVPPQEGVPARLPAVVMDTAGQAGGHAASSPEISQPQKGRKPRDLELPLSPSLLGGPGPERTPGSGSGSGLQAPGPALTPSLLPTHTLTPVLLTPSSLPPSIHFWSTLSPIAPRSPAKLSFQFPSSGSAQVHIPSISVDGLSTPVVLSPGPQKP
How it was run: as §1

[3] = target: T3, GABPA (Homo sapiens, UniProt Q06546 1-454); conditions: protein: recombinant; tags: N-terminal GST; dsDNA, one strand shown
T3 sequence: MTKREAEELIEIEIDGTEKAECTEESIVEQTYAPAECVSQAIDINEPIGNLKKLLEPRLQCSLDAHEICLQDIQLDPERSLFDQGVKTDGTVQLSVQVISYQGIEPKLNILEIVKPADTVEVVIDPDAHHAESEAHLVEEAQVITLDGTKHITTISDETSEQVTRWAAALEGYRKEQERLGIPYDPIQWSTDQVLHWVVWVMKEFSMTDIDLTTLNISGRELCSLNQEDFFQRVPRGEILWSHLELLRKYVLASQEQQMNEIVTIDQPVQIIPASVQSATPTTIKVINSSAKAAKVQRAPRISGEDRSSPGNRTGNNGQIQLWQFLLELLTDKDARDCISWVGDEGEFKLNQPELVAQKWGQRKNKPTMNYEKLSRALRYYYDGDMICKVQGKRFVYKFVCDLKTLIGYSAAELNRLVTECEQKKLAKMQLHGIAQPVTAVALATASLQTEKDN
How it was run: as §1

[4] = target: T4, ERG (Homo sapiens, UniProt P11308 1-479); conditions: protein: recombinant; tags: N-terminal GST; dsDNA, one strand shown
T4 sequence: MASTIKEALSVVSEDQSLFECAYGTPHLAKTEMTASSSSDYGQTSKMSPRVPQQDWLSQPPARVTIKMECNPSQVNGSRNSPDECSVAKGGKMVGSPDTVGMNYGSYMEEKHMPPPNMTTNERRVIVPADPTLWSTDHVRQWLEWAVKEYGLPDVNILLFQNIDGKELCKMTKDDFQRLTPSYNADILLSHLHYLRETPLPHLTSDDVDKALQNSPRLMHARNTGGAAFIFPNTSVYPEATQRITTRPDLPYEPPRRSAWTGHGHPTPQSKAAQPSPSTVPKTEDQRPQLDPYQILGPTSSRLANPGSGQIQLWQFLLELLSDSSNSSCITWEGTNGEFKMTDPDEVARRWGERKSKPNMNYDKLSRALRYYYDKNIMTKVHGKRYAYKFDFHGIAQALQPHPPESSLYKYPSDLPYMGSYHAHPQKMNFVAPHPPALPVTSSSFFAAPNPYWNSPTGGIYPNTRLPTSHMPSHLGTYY
How it was run: as §1

[5] = target: ELF1 (Homo sapiens, UniProt P32519 1-619); conditions: protein: recombinant; tags: N-terminal GST; dsDNA, one strand shown
How it was run: as §1

[6] = target: T5, EHF (Homo sapiens, UniProt Q9NZC4 1-300); conditions: protein: recombinant; tags: N-terminal GST; dsDNA, one strand shown
T5 sequence: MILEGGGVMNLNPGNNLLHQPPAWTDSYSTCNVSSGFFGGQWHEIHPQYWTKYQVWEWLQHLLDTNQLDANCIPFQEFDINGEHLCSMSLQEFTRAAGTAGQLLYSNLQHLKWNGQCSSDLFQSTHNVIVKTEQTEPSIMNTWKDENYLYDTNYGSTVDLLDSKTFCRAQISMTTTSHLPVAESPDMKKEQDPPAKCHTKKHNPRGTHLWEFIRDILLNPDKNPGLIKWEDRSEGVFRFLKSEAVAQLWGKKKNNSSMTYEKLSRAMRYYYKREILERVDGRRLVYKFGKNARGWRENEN
How it was run: as §1

[7] = target: SPI1 (Homo sapiens, UniProt P17947 1-270); conditions: protein: recombinant; tags: N-terminal GST; dsDNA, one strand shown
How it was run: as §1

[8] = target: SPIB (Homo sapiens, UniProt Q01892 1-262); conditions: protein: recombinant; tags: N-terminal GST; dsDNA, one strand shown
How it was run: as §1

[9] = target: T6, FEV (Homo sapiens, UniProt Q99581 1-238); conditions: protein: recombinant; tags: N-terminal GST; dsDNA, one strand shown
T6 sequence: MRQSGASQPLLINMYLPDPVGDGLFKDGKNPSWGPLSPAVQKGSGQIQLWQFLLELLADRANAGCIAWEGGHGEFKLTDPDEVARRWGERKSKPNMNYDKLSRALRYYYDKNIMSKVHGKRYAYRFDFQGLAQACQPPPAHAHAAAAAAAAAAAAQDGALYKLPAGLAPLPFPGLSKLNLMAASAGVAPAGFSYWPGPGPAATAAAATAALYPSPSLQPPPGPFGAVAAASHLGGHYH
How it was run: as §1

[10] = target: ETV5 (Homo sapiens, UniProt P41161 1-510); conditions: protein: recombinant; tags: N-terminal GST; dsDNA, one strand shown
How it was run: as §1

[11] = target: HSF1 (Homo sapiens, UniProt Q00613 1-529); conditions: protein: recombinant; tags: N-terminal GST; chain copies: 3; dsDNA, one strand shown
How it was run: as §1

[12] = target: T7, SPIC (Homo sapiens, UniProt Q8N5J4 1-248); conditions: protein: recombinant; tags: N-terminal GST; dsDNA, one strand shown
T7 sequence: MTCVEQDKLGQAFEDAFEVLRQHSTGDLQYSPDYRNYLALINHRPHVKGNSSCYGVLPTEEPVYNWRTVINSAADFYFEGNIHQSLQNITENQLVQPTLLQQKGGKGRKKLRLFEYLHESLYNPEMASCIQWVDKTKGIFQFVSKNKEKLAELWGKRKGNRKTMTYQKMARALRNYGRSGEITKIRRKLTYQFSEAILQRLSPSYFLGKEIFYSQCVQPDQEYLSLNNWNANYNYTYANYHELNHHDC
How it was run: as §1

[13] = target: ELF4 (Homo sapiens, UniProt Q99607 1-663); conditions: protein: recombinant; tags: N-terminal GST; dsDNA, one strand shown
How it was run: as §1

[14] = target: T8, ELK4 (Homo sapiens, UniProt P28324-2 1-405); conditions: protein: recombinant; tags: N-terminal GST; dsDNA, one strand shown
T8 sequence: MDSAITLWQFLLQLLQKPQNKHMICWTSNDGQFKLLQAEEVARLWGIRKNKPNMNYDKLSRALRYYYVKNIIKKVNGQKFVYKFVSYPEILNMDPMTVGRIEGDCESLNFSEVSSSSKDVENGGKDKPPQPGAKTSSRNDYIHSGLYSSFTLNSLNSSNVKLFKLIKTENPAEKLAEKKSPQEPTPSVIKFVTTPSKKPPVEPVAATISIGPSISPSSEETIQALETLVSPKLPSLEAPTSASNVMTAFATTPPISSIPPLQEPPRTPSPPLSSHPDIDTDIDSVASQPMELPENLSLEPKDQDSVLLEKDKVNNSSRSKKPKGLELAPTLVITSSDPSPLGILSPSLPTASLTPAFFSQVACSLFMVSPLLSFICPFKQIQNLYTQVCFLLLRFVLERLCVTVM
How it was run: as §1

[15] = target: T9, ETV2 (Homo sapiens, UniProt O00321 1-342); conditions: protein: recombinant; tags: N-terminal GST; dsDNA, one strand shown
T9 sequence: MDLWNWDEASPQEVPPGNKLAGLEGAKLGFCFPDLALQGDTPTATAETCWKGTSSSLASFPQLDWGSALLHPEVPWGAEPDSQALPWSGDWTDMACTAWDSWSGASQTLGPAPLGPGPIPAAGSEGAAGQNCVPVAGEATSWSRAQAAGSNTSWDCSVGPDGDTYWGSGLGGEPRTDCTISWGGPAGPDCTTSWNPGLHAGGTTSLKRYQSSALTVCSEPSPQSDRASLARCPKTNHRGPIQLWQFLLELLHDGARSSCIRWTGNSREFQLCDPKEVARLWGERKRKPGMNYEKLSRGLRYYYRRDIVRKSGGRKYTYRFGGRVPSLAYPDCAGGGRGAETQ
How it was run: as §1

[16] = target: T10, ELF3 (Homo sapiens, UniProt P78545 1-371); conditions: protein: recombinant; tags: N-terminal GST; dsDNA, one strand shown
T10 sequence: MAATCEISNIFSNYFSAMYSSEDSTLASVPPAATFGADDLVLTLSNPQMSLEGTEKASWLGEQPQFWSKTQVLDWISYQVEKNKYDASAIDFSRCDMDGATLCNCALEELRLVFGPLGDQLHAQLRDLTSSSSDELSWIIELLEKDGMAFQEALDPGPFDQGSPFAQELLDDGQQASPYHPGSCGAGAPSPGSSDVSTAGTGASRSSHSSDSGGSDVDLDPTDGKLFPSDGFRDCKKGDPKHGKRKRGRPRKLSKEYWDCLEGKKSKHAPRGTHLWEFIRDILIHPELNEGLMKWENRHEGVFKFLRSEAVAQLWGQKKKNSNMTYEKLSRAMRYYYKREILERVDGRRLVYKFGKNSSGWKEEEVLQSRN
How it was run: as §1

[17] = target: CRX (Homo sapiens, UniProt O43186 1-299); conditions: protein: recombinant; tags: N-terminal GST; dsDNA, one strand shown
How it was run: as §1

[18] = target: ETV1 (Homo sapiens, UniProt P50549 1-477); conditions: protein: recombinant; tags: N-terminal GST; dsDNA, one strand shown
How it was run: as §1

Sequence of CRX (O43186 whole entry): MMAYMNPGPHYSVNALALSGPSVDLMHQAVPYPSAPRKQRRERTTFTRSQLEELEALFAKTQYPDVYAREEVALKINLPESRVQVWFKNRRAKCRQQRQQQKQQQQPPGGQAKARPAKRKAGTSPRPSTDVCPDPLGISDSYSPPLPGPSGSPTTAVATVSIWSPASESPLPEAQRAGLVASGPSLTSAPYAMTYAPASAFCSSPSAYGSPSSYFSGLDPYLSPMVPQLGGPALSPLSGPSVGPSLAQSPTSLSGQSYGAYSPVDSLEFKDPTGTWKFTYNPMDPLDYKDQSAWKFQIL
Sequence of SPIB (Q01892 whole entry): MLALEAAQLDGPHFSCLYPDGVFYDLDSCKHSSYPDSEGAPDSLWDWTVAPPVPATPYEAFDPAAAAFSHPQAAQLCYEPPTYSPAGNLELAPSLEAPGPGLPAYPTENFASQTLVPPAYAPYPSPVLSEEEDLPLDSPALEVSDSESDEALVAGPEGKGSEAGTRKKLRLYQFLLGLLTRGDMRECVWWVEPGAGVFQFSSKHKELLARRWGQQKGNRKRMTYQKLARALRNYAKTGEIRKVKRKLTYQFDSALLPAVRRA
Sequence of ETV1 (P50549 whole entry): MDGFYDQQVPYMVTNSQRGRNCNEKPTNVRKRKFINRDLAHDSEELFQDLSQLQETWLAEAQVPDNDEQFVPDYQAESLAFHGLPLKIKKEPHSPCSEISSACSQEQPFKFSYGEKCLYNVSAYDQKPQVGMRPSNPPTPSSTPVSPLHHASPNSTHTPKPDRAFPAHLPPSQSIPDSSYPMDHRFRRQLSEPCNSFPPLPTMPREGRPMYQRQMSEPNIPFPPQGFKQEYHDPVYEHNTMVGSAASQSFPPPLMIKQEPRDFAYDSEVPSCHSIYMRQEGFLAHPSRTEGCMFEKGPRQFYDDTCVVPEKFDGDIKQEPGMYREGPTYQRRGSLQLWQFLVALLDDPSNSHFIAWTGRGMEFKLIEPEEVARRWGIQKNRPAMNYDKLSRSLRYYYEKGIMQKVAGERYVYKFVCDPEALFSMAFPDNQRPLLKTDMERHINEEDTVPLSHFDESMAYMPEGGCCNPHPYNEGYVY
Sequence of ETV5 (P41161 whole entry): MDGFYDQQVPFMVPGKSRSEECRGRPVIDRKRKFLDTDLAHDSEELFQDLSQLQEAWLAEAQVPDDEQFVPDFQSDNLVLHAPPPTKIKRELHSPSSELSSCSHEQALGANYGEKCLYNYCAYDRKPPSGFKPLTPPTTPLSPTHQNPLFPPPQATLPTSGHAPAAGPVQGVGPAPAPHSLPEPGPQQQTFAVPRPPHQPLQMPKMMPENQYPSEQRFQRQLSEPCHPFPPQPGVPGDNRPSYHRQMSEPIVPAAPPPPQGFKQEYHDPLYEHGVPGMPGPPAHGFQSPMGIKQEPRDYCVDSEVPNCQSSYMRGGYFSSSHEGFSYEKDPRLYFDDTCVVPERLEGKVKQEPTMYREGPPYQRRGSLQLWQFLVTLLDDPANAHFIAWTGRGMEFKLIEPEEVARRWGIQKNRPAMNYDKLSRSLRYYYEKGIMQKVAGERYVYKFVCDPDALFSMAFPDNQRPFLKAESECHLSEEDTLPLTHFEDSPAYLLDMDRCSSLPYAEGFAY
Sequence of ELF4 (Q99607 whole entry): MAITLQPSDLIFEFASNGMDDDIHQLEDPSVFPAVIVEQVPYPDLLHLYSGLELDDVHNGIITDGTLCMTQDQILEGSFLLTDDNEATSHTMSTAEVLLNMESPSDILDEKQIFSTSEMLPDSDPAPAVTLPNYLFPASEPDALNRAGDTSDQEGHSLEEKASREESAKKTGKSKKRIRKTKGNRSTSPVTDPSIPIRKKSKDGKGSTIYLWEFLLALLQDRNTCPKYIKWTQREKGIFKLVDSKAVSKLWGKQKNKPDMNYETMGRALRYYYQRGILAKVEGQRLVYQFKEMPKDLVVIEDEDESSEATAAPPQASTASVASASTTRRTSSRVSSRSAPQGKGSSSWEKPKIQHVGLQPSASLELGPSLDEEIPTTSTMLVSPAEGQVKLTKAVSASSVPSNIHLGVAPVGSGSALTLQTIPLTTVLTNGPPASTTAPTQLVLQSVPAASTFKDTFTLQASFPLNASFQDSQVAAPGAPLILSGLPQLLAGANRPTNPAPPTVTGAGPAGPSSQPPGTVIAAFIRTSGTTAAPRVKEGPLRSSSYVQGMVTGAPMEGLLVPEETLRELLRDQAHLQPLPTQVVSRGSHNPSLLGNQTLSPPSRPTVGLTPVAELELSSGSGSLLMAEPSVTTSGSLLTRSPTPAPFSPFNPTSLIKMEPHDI
Sequence of ELF1 (P32519 whole entry): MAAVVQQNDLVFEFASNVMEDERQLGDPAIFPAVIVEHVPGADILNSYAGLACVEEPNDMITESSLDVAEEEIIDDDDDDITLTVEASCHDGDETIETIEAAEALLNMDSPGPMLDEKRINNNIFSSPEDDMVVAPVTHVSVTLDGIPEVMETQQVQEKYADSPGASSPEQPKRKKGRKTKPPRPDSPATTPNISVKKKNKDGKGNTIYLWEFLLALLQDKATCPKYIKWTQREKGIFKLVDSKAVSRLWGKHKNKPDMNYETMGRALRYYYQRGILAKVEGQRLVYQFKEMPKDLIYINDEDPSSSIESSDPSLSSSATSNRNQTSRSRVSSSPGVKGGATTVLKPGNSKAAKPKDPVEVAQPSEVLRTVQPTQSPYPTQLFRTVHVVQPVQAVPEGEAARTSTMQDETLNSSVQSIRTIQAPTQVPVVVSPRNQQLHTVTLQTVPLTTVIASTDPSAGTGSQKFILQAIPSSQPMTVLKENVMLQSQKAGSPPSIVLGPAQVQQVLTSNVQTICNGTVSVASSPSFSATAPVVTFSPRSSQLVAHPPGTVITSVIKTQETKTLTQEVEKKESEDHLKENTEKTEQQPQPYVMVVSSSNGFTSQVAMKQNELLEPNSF
Sequence of HSF1 (Q00613 whole entry): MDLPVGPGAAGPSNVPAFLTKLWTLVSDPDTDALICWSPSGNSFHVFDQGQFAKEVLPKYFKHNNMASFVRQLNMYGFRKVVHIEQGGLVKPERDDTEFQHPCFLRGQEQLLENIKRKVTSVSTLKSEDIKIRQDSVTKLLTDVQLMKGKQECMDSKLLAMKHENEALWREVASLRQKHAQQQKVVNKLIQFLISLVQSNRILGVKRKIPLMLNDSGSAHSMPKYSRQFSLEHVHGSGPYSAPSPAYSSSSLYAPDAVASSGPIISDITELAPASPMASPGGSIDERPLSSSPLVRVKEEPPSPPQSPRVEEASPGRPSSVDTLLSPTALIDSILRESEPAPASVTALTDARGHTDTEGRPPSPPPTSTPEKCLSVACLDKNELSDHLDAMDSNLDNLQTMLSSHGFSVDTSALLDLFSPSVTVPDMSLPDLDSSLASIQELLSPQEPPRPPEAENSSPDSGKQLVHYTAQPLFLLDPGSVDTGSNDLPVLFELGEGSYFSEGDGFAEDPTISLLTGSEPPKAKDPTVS

ATAGCT
binding signal [1]: 1.13 fold enrichment (6-mer frequency, TF over GST control) | binding signal [2]: 1.08 fold enrichment (6-mer frequency, TF over GST control) | binding signal [3]: 1.2 fold enrichment (6-mer frequency, TF over GST control) | binding signal [4]: 1.07 fold enrichment (6-mer frequency, TF over GST control) | binding signal [5]: 1.19 fold enrichment (6-mer frequency, TF over GST control) | binding signal [6]: 1.25 fold enrichment (6-mer frequency, TF over GST control) | binding signal [7]: 1.17 fold enrichment (6-mer frequency, TF over GST control) | binding signal [8]: 1.09 fold enrichment (6-mer frequency, TF over GST control) | binding signal [9]: 1.16 fold enrichment (6-mer frequency, TF over GST control) | binding signal [10]: 1.2 fold enrichment (6-mer frequency, TF over GST control) | binding signal [11]: 1.06 fold enrichment (6-mer frequency, TF over GST control) | binding signal [12]: 1.15 fold enrichment (6-mer frequency, TF over GST control) | binding signal [13]: 1.07 fold enrichment (6-mer frequency, TF over GST control) | binding signal [14]: 1.25 fold enrichment (6-mer frequency, TF over GST control) | binding signal [15]: 1.27 fold enrichment (6-mer frequency, TF over GST control) | binding signal [16]: 1.26 fold enrichment (6-mer frequency, TF over GST control) | binding signal [17]: 1.26 fold enrichment (6-mer frequency, TF over GST control) | binding signal [18]: 1.11 fold enrichment (6-mer frequency, TF over GST control)
